Most compounds without a hit are left out; they make up all but 18% or so of the library.
DT40 TDP1 no CPT = qHTS for Inhibitors of human tyrosyl-DNA phosphodiesterase 1 (TDP1): qHTS in cells in absence of CPT; 420,000 compounds, 15% hits; DT40 Tdp1-/- hTDP1 cells, no CPT, ATP luminescence, 48 h; Potency, µM (top dose mostly 46.2 µM), usual class: inhibitors; also: nearly all actives have a fitted effect of over 55% in size
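Growth of hTDP1-complemented DT40 Tdp1-knockout cells is measured by ATP luminescence after at least 48 hr compound exposure at 37 °C, with DMSO substituting for the 20 nM CPT used in the parallel screen.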
IL-1B inflam inh = blocks inflammasome-driven IL-1 beta release; THP-1 LPS/ATP IL-1B secretion, AlphaLISA, 16 h; stronger effect = lower value; activity change, % at 57.5 µM; 360,000 compounds, 4.7% hits; AID 743279; in the data active = activity change below about -50%; inconclusive = mostly about -30% to -49%
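Secreted IL-1B measured by AlphaLISA bead assay after 16 h compound exposure of THP-1 cells; compounds (final up to 57.5 uM) added 1 h before LPS (250 ng/mL) and ATP (1.25 mM) stimulation; lower signal means less secretion.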
TDP1 cell CPT = DT40-hTDP1 cell growth loss with CPT; Potency, µM (top dose mostly 46.2 µM), actives largely listed as inhibitors; 420,000 compounds, 12% hits; AID 686979; chicken DT40 Tdp1-/-;hTDP1 cells + 20 nM CPT, ATP luminescence, 48 h; also: nearly all actives have a fitted effect of over 55% in size
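Chicken DT40 Tdp1-/- cells stably complemented with human TDP1 were seeded at 400 cells/well in medium containing 20 nM camptothecin, exposed to pin-transferred compounds, and grown at 37 °C for at least 48 hr. Viability was read as ATP luminescence.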
TDP1 inh = inhibitors of human tyrosyl-DNA phosphodiesterase TDP1; Potency, µM (highest dose often 130 µM), usual class: inhibitors; recombinant TDP1, AlphaScreen DNA substrate cleavage; 350,000 compounds, 0.28% hits; AID 485290; also: nearly all actives have a fitted effect of over 40% in size
Target sequence (Q9NUW8 whole entry, looked up): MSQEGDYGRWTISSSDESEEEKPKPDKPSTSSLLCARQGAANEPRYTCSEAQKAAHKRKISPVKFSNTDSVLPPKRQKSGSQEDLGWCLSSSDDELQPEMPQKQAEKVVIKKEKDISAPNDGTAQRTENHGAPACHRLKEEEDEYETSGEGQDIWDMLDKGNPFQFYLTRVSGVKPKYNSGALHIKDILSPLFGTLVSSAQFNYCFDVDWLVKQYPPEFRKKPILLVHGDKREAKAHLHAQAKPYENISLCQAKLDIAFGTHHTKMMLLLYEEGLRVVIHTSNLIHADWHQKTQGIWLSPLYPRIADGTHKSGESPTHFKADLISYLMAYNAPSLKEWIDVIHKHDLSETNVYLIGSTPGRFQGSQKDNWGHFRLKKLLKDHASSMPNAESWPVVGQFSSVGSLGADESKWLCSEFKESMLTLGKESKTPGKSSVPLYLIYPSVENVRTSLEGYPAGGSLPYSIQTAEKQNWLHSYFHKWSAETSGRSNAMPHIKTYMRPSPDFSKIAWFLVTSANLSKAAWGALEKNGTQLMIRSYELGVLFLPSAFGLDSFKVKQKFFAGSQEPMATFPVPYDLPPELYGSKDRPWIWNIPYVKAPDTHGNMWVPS
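Recombinant human Tdp1 (E. coli-expressed, 1 nM final) preincubated with compounds 15 min at room temperature, then 5'-biotin/3'-phosphotyrosine-FITC DNA substrate (15 nM final) added for 5 min. AlphaScreen beads (10 ug/ml final) added 10 min; cleavage lowers signal.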
TGFb SMAD3 inh = inhibitors of TGF-b signaling. Potency, µM (doses to about 46.1 µM), actives largely listed as inhibitors. HepG2 CAGA-GFP TGF-b/SMAD3 reporter, GFP fluorescence, 18 h; TGF-beta stimulated, 500 pg/mL final. 410,000 compounds, 1.2% hits; also: nearly all actives have a fitted effect of over 65% in size
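HEPG2 CAGA-GFP, 1000 cells/well; 2 h settle, 37 C; cpd via pin tool; TGF-b 500 pg/mL final; 18 h, 37 C; GFP imaging ex488/em500-530; %Activity normalised to -TGF-b and +DMSO controls; CRC fit, curve class.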
HepG2 viability = kills HepG2 cells in TGF-b inhibitor counter-screen | AID 588856 | HepG2 CAGA-GFP viability, ATP luminescence, 18 h | Potency, µM (doses to about 46.1 µM), actives largely listed as cytotoxic | 410,000 compounds, 0.76% hits
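HepG2 CAGA-GFP cells (1000/well, DMEM with 1% FBS) received compound, then TGF-beta at 500 pg/mL final, and were incubated 18 hours at 37 degrees C. Viability was read by CellTiter-Glo luminescence. Media-only wells were set as complete cell-killing and DMSO as no toxicity.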
A number is an active result; . = inactive; ? = inconclusive; / = not tested or not shown. Unless noted, calls follow the shape of the dose curve; as a rule, active = well fitted curve in the direction sought with a large enough effect; inconclusive = small, poorly fitted or top-dose-only effect, or another doubt; inactive = no such curve, though single readings can be large; an effect the other way counts as inactive or inconclusive.

SMILES	DT40 TDP1 no CPT	IL-1B inflam inh	TDP1 cell CPT	TDP1 inh	TGFb SMAD3 inh	HepG2 viability
CC[N+](CC)=N/N=C1\C=CC[N+]([O-])=C1	.	.	.	/	/	/
O=C(Nc1c(C(=O)Nc2ccc(F)cc2)oc2ccccc12)c1ccccc1F	20.6µM	/	?	.	.	.
CCC(=O)N1CCN(c2ccc(NC(=O)c3ccco3)cc2Cl)CC1	.	.	.	.	.	.
CN1/C(=C\C(=S)NC(=O)c2ccc([N+](=O)[O-])cc2)C(C)(C)c2ccccc21	23µM	.	16µM	.	.	.
COc1ccc(NC(=S)NC(NC(=O)c2cccc3ccccc23)C(Cl)(Cl)Cl)c([N+](=O)[O-])c1 (stereo not given)	?	-56	?	.	?	.
O=c1c(N2CCc3ccccc3C2)csc2ccc(F)cc12	?	/	?	.	/	.
CCC(=O)Nc1c2c(nn1-c1cccc(Cl)c1)CSC2	0.73µM	.	.	.	?	.
Cc1ccc(B(O)O)cc1	.	/	?	.	.	.
O=C(c1cnccn1)N1CCC[C@@]2(CCN(C(c3ccccc3)c3ccccc3)C2)C1	?	/	.	/	/	/
COc1ccc(CNc2nc3ccccc3n2Cc2ccc(Cl)cc2)cc1OC	13µM	-88.7	16.4µM	.	14.1µM	.
O=C(NCCc1ccc(Cl)cc1)c1nnc(Cc2ccc(F)cc2)o1	.	/	.	.	.	.
Fc1cccc(F)c1-n1c(CN2CCCCC2)csc1=S	?	?	?	.	.	.
Cc1ccccc1-c1cc(C(=O)NCc2ccc(OC(F)(F)F)cc2)nn1CC1CC(c2cccc([N+](=O)[O-])c2)=NO1 (stereo not given)	18µM	?	16µM	.	?	.
Cc1cc(Br)ccc1Nc1nc(N)nc(N)c1N=O	?	?	10µM	/	.	.
COCCNc1nc2c(c(=O)n(C)c(=O)n2C)n1CCCc1ccccc1	10µM	.	15µM	/	.	.
CN(Cc1ccccc1)c1nc2c(c(=O)[nH]c(=O)n2C)n1CCCc1ccccc1	35µM	-54	29µM	.	?	.
CN(C)c1ccc(/C=C/c2ccnc3ccc([N+](=O)[O-])cc23)cc1	?	/	11µM	/	.	.
O=C1CC(c2cccc([N+](=O)[O-])c2)c2c(ccc3ccccc23)N1 (stereo not given)	8.2µM	.	13µM	.	?	.
CCN(CC(=O)Nc1ccccc1C(F)(F)F)C(=O)c1ccc2[nH]c3c(c2c1)CC(C)CC3 (stereo not given)	18.4µM	-62.4	?	/	?	.
Oc1ccc(-c2c(-c3ccsc3)sc3ccccc23)cc1	.	.	.	/	11µM	.
Cc1ccc(O)c(C(=O)CC(=O)c2ccc(C(C)(C)C)cc2)c1	4.6µM	.	7.3µM	/	.	.
CC(C)c1nnc(NC(=O)CCC(=O)N2CCC(Cc3ccccc3)CC2)s1	.	.	?	.	.	.
O=C(CSc1nc2ccccc2[nH]1)c1ccccc1F	.	.	.	.	.	.
Cc1ccc(C(=O)N(Cc2cc3cc4c(cc3nc2N2CCOCC2)CCC4)CC2CCCO2)cc1 (stereo not given)	.	/	.	/	/	/
CCOC(=O)c1nc(C)n(-c2cc(OC)c(Cl)cc2Cl)n1	.	-92	.	.	.	.
SMILES	DT40 TDP1 no CPT	IL-1B inflam inh	TDP1 cell CPT	TDP1 inh	TGFb SMAD3 inh	HepG2 viability
S=c1nc2ccccc2c2nc(-c3ccccc3Br)[nH]n12	1µM	.	2.1µM	/	.	.
Cc1ccc(-c2nc3ccccc3c(C(=O)NCc3cccs3)c2C)cc1	?	.	21µM	.	?	.
Cc1cccc(NC(=O)c2ccc([N+](=O)[O-])cc2Cl)n1	?	.	?	.	.	.
CCOC(=O)Nc1ccc2nc(Sc3ccc(Cl)cc3)sc2c1	5.8µM	.	5.8µM	.	?	.
COc1ccc(-c2cccc(NS(=O)(=O)c3cc(C)ccc3OC)c2)nn1	23µM	/	16µM	.	?	.
Cc1nn(-c2ccc(N3CCCC3)nn2)c(C)c1CCC(=O)N1CCN(c2ccccc2F)CC1	?	/	?	.	?	.
O=C(CC1(O)C(=O)N(CCc2ccccc2)c2ccc(Br)cc21)c1ccccc1 (stereo not given)	?	/	?	/	?	.
CCC(C)(C)N1CC(=O)N(Cc2ccccc2)C(c2ccc(OC)cc2)C1=O (stereo not given)	18µM	.	9.2µM	.	.	.
O=C(NC(NC(=S)Nc1ccc(Cl)c(Cl)c1)C(Cl)(Cl)Cl)c1ccco1 (stereo not given)	18.4µM	-62.6	20.6µM	.	?	.
Cc1ccc(N(C)C(=O)CN2C(=O)CCc3cc(S(=O)(=O)N4CCOCC4)ccc32)cc1	.	/	.	.	.	.
Cc1nn(C)c(C)c1NS(=O)(=O)c1ccc(N2CCCC2=O)cc1	16.4µM	-56.6	18.4µM	.	.	.
CC1(C)CC(=O)c2c(O)cc(OCC(=O)N3CCN(c4ccccc4)CC3)cc2O1	.	?	?	/	.	.
CN(CCc1ccccc1)C(=O)c1ccc(NC(=O)Cc2ccc(NC(=O)C3CCN(C(=O)C4CCCCC4)CC3)cc2)cc1	16µM	.	?	/	?	.
O=S(=O)(Nc1ccc2oc(-c3ccccc3)nc2c1)c1ccccc1	.	?	.	.	.	.
Cc1ccc(N/N=C/c2ccc(N3CCOCC3)cc2)cc1C	?	.	23µM	.	.	.
O=C(CC[C@H]1O[C@@H](n2cnc3c(NC(=O)c4ccccc4)ncnc32)[C@H](O)[C@@H]1O)N[C@@H](CO)c1ccccc1	.	.	.	/	.	.
COc1ccc(OC)c(NS(=O)(=O)c2ccc(Cl)s2)c1	?	.	?	.	.	.
N#Cc1cccc(NC(=O)N2CC[C@@]3(CCCN(C(=O)c4csnn4)C3)C2)c1	.	/	.	/	/	/
C/C(=N\NC(=O)c1c(Cl)cnn1C)c1ccc(NC(=O)c2ccncc2)cc1	21µM	.	?	.	.	10µM
CCc1nnc2n1N(C(C)=O)C(c1ccc(C(C)(C)C)cc1)=C(C(C)=O)S2	12µM	/	8.2µM	.	?	.
CCn1cc(C(=O)O)c(=O)c2cnc(N3CCN(C(=S)Nc4ccccc4C(F)(F)F)CC3)nc21	29.1µM	.	.	.	.	.

Screening data deposited in PubChem BioAssay by National Center for Advancing Translational Sciences (NCATS).
